VP16 counter: counter-screen for ROR gamma inhibitors: Gal4-VP16 reporter; Drosophila S2 Gal4-VP16 UAS-luciferase, luminescence, 20 h; Potency, µM (top dose mostly 53.6 µM), for the others: at the top dose activity, negative = inhibition, most hits filed as inhibitors; 310,000 compounds, 3.5% hits; AID 2546;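 note: Gal4-VP16 expression switched on by copper sulfate through the metallothionein promoter; % is set by controls: 0 for no effect and ±100 for the full control effect; nearly all actives have a fitted effect of over 50% in size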
Epigenetic derep: regulators of epigenetic silencing causing reporter derepression in mouse cells; murine LDR cells, GFP reporter derepression, 30 h; Potency, µM (series often up to 53.9 µM), for the others: top-dose GFP activation, usual class: activators; 280,000 compounds, 0.2% hits; AID 1865; note: % of control where 0% means no effect; nearly all actives have a fitted effect of over 60% in size
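Murine LDR cells bearing a silenced CMV-driven GFP reporter were exposed to compound for 30 h at 37 C. After PBS washes, GFP-positive cells (20-120 um objects) counted by laser-scanning microplate cytometry.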
PINK1 expr mod: changes PINK1 expression | Potency, µM (titrated, usually from 76.6 µM), without a hit: top-dose activation (PINK1 increase), most hits filed as activators | 410,000 compounds, 0.2% hits | PINK1 immunofluorescence, high-content cytometry, 24 h; active = well fitted activation curve with a large enough effect; inconclusive = small, poorly fitted or top-dose-only effect; cell line not stated here; note: % of control where 0% means no effect; nearly all actives have a fitted effect of over 65% in size
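Stable cell line treated 24 h with compounds at 5 concentrations (CCCP controls), then fixed and immunostained for PINK1 plus nuclear and cell stains; PINK1 immunofluorescence quantified by laser-scanning microplate cytometry.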
RORg inh: inhibitors of mouse ROR gamma transcriptional activity. AID 2551. Potency, µM (doses to about 53.6 µM), without a hit: at the highest dose activity change, negative = inhibition, hits mostly inhibitors. 310,000 compounds, 5.4% hits. Drosophila S2 Gal4-RORgamma UAS-luciferase reporter, 20 h; note: % is set by controls: 0 for no effect and ±100 for the full control effect; nearly all actives have a fitted effect of over 60% in size
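Stable Schneider cell line, Gal4 DNA-binding domain fused to ROR gamma, UAS-luciferase. Cmpd 1 hr RT → CuSO4 700 uM final → 20 hr RT → luciferase reagent 10 min → luminescence.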
ClpP mod: qHTS Assay for Activators of ClpP; purified B. subtilis ClpP, FRET peptide cleavage, 20 min; Potency, µM (titrated, usually from 57.5 µM), for the others: at the top dose activity change, negative = active; ATP-dependent Clp protease proteolytic subunit (Bacillus subtilis (strain 168)), P80244; 340,000 compounds, 1.9% hits; active = well fitted falling curve with a large enough effect; inconclusive = small, poorly fitted or top-dose-only effect; inactive = no such curve, though single readings can be large or run the other way; note: the source files actives as falling curves though it sought activators and does not explain the sign; nearly all actives have a fitted effect of over 65% in size
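FRET quenching reversal measured ClpP activation: 10 microg/mL B. subtilis ClpP at pH 8 with the FRET-FV decapeptide, read at 430 nm after 320 nm excitation. The 20-min minus 0-min signal was scaled between DMSO/no-enzyme wells and ADEP (5.8 microM final).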
Sfp PPTase inh: inhibitors of Bacillus subtilis Sfp phosphopantetheinyl transferase; Potency, µM, for inactives: largest response in the series, negative = inhibition, most hits filed as inhibitors; Biochemical Sfp PPTase activity, qHTS; Q9F4F7; 310,000 compounds, 3.5% hits;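 note: the enzyme is Sfp with the accession as filed and its product quenches rhodamine fluorescence; 0% = enzyme reaction without inhibitor and -100% = no enzyme wells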
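After 15 min at room temperature with compound, 15 nM Sfp received 5 uM rhodamine-CoA plus 12.5 uM BHQ-2-ybbR (50 mM Hepes pH 7.6, 10 mM MgCl2). Rate came from the fluorescence difference over 30 min, ex 525/em 598 nm.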
* marks the source's active call; other numbers are inactive results; ? = inconclusive; nt = not tested or not shown; [ ] = dose if it differs, or a comment. Rows were chosen to be rich in hits. Some 8.1% of all compounds tested hit in one or more screens of this group. Unless noted, calls come from the whole dose curve; as a rule, active = well fitted curve in the direction sought with a large enough effect; inconclusive = small, poorly fitted or top-dose-only effect, or another doubt; inactive = no such curve, though single readings can be large; an effect the other way counts as inactive or inconclusive. Potency is the fitted concentration of half-maximal effect.

SMILES | VP16 counter | Epigenetic derep | PINK1 expr mod | RORg inh | ClpP mod | Sfp PPTase inh
CCN1C(=O)c2ccccc2S(=O)(=O)c2ccc(C(=O)NCc3ccccc3OC)cc21 | nt | -1% | 3% | nt | -10% | nt
CC1CC(C)(C)NC(=S)N1CC(=O)NCc1ccc(Cl)cc1 (stereo not drawn) | ? | 3% | 0% | 11µM* | -2% | -7%
O=[N+]([O-])c1ccc(NC(=S)NCCc2ccccc2)cc1 | 16% | -1% | ? | -12% | nt | -18%
CCOC(=O)[C@@H]1[C@H]2COc3ccccc3[C@@H]2N2C(=O)N(c3ccccc3)C(=O)[C@@]12C | -24% | nt | 2% | 13µM* | -2% | 17%
Cc1ccc(Cn2c(SCC(=O)N3CC(=O)Nc4ccccc43)nc3ccccc3c2=O)cc1 | ? | 1% | 2% | 1.6µM* | 2% | -13%
CCCn1cc(SCC(=O)Nc2nnc(C)s2)c2ccccc21 | -2% | 1% | 8% | ? | 1% | 25%
CCOC(=O)c1c(NC(=O)CCCC(=O)O)sc2c1CCC2 | -6% | 1% | 10% | 6% | nt | 23%
COC(=O)CCNC(=O)N1CCN(c2nnc(C)c3c(C)n(-c4ccccc4)nc23)CC1 | nt | 0% | 11% | nt | 4% | nt
Cc1ccccc1Cn1c(=O)n(Cc2ccc(Cl)cc2)c(=O)c2cccnc21 | nt | -1% | 0% | nt | 25µM* | nt
Nc1c(-c2nc(-c3ccccc3Cl)no2)nnn1-c1ccccc1C(F)(F)F | nt | 7% | 1% | nt | 0% | nt
Oc1ccc(C(=S)N2CCN(c3cccc(Cl)c3)CC2)cc1 | -7% | 3% | 0% | 18% | 0% | 16µM*
COc1ccc(NC(=O)c2sc3nc4n(c(=O)c3c2C)CCC4)cc1Cl | nt | 0% | 1% | nt | 111% | nt
CC(=O)NC(=S)NNC(=O)C(c1ccccc1)c1ccccc1 | -6% | 1% | 3% | 6.3µM* | -1% | 3%
Clc1cccc(C2=NC(c3cccs3)=Nc3ccc(Br)cc3N2)c1 | nt | -4% | -1% | nt | 1% | nt
CC(C)Cc1nc(N2CCN(C(=O)Cc3ccccc3)CC2)c(C#N)c2c1COC(C)(C)C2 | -3% | -10% | nt | -13% | nt | 7%
CCCNC(=O)C1CCC(Cn2c(=O)c3sccc3n(CC(=O)N(CC)CC)c2=O)CC1 (stereo not drawn) | nt | 0% | 2% | nt | 2% | nt
CCOC(=O)Cc1csc(NC(=S)NC(=O)c2ccc(C)cc2)n1 | 8.9µM* | 6% | 2% | 5µM* | 2% | -12%
O=C1CN(C(=O)CSc2nnnn2-c2ccc(Cl)cc2)c2ccccc2N1 | -3% | -2% | 4% | 3.5µM* | -2% | -17%
Cc1ccc(-n2ncc3c(NNC(=O)c4ccco4)ncnc32)c(C)c1 | ? | 0% | 0% | 11µM* | ? | 18%
CC(C)c1ccc(C2NC(=O)NC3=C2CCc2ccccc23)cc1 (stereo not drawn) | 13% | 0% | 5% | 13% | 28µM* | -18%
CC(C)(C)CC(C)(C)NC(=S)Nc1ccc2nc(-c3ccccn3)c(-c3ccccn3)nc2c1 | ? | 0% | 1%[38.3 µM] | 7.1µM* | -8% | -101%
O=C(COc1ccccc1)Nc1cccc(-c2nnc(-c3ccccc3)o2)c1 | ? | -4% | -2% | -31% | 19% | -4%
CCCn1c(C(C)Nc2nc(-c3cccc(Br)c3)cs2)nc2ccccc21 (stereo not drawn) | ? | nt | 7% | 4.5µM* | -4% | -13%
COCCN(C)C(=O)c1cnn(-c2nccc(-c3cc(OC)ccc3OC)n2)c1C | nt | nt | 0% | nt | nt | nt
O=C(COc1ccc(Cl)cc1)Nc1nnc(-c2ccco2)o1 | ? | 3% | 1% | 11µM* | nt | 6%
SMILES | VP16 counter | Epigenetic derep | PINK1 expr mod | RORg inh | ClpP mod | Sfp PPTase inh
Cc1ccc(S(=O)(=O)N2CCN(c3nc(-c4ncco4)nc4ccccc34)CC2)cc1 | nt | nt | 0% | nt | -1% | nt
COc1ccc(OCC2c3cc(OC)c(OC)cc3CCN2C(=O)c2ccc(F)cc2)cc1 (stereo not drawn) | nt | -2% | 9% | nt | 1% | nt
COc1ccc([N+](=O)[O-])cc1/C=N/NC(=O)CNC(=O)c1cccc(F)c1 | ? | -1% | 13% | 10µM* | -2% | 5%
C[C@@H]1COC(=O)O1 | -2% | nt | nt | -12% | nt | 17%
CCNc1ccc(Br)cc(C(=O)/C=C/c2c(Cl)cccc2Cl)c1=O | ? | ? | 2% | 10µM* | 0% | 16µM*
Cc1cc(-c2cccnc2)c(C#N)c(SCC#N)n1 | -4% | 0% | nt | -22% | -1% | 0%
Cc1ccc(NC(=O)c2nc(S(=O)(=O)Cc3ccccc3C)ncc2Cl)cc1C | 5µM* | nt | -2% | ? | nt | -16%
CCc1ccn2cc(-c3ccc4c(c3)OCO4)nc2c1 | 4.5µM* | 0% | 3% | 1.1µM* | nt | -1%
CCOc1ccccc1NC(=O)c1nc[nH]c1C(=O)Nc1ccccc1OCC | 4µM* | 2% | 14% | 2µM* | 2% | -7%
COc1ccc(/C=C/c2nc3ccccc3n2Cc2ccccc2OC)cc1 | -84% | 1% | ? | 14µM* | nt | -22%
CC(C)C(NC(=O)c1ccc(Br)cc1)C(=O)NC1=NCCS1 (stereo not drawn) | 7% | -2% | 1% | -2% | -1% | 1%
C/C(=N\NC(=O)c1ccc(N)cc1)C1CC1 | 3% | nt | -1% | -4% | -4% | 8%
COC(=O)c1ccccc1NC(=O)c1cc(-c2ccc(C)cc2)on1 | -3% | -1% | 0%[38.3 µM] | 0% | -3% | 14%
Fc1ccccc1-c1nc(N2CCCCC2)c2ccccc2n1 | 5% | 1% | 1% | -4% | -10% | 8%
CCCNC(=S)Nc1ccc(Nc2ccccc2)cc1 | 16µM* | -1% | -2% | 5µM* | 0% | 8%
COc1ccc(N2C(=O)C3C(C2=O)C(C(=O)c2ccc(Cl)cc2)N2CCCC32)cc1 (stereo not drawn) | ? | -3% | 2% | ? | nt | 28µM*
O=C(Nc1ccc(F)c(Cl)c1)NC1CC1 | -3% | 1% | 4% | 0% | 0% | -12%
O=C(COc1ccc(Cl)cc1Cl)N/N=C/c1ccc[nH]1 | 4.5µM* | nt | 2% | 2.8µM* | -1% | -15%
Cc1ccc(-c2nc(C)c(CCNC(=O)C(=O)Nc3ccc(C)c(Cl)c3)s2)cc1 | nt | 0% | -2% | nt | -1% | nt
Cc1ccc(C(=O)Nc2ccccc2C(=O)NCC2CCCO2)cc1 (stereo not drawn) | -4% | nt | 0% | 3% | -1% | 8%
Cc1cccc(-c2cc3nc(C)cc(NCCCN(C)C)n3n2)c1 | nt | 1% | 3%[38.3 µM] | 17%[0.365 µM] | 32µM* | 16%

From PubChem
